From PubChem BioAssay AID1918990 (ICCB-Longwood Screening Facility, Harvard Medical School, 2023)
Hit rate of the full screen: of about 29,000 compounds, about 85 (0.3%) were called active. Many of the other results were omitted from the sample, so actives are more common in it than they were. Unmarked numbers belong to inactive results.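 The calls were made as follows: active = replicate mean overnight rise in green fluorescent reporter signal, 3 or more SD over negative controls; inactive = the rest.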

Assay: activators of Burkholderia fixLJ two-component system, primary screen, B. multivorans, GFP reporter (AID 1918990)
Details: B. multivorans fixK-promoter GFP reporter, 18 h; stronger effect = higher value

Row | Compound | z-score
1 | COc1ccc(N(C)C(=O)C2CCN(S(=O)(=O)c3cc(Br)cc4c3N(C(C)=O)CC4)CC2)cc1 | -1.87
2 | COc1ccccc1Nc1cc(C(=O)NCCCN(C)C2CCCCC2)c2ccccc2n1 | -0.07
3 | Cn1ccnc1C(O)c1cc2n(n1)CCN(Cc1cccc(Cl)c1)C2 (stereo unspecified) | 0.34
4 | CSc1ncc(Cl)c(C(=O)Nc2ccc(S(=O)(=O)N3CCCC(C)C3)cc2)n1 (stereo unspecified) | 0
5 | CCOc1ccc2nc(N3CCC(C(=O)Nc4cc(C)ccc4C)CC3)sc2c1 | -0.96
6 | CCC(=O)N1CCc2cc(Br)cc(S(=O)(=O)CCC(=O)NCCc3ccc(OC)c(OC)c3)c21 | 2.58
7 | COc1cc(C2c3c(oc4ccccc4c3=O)C(=O)N2c2nc(C)c(C)s2)ccc1O (stereo unspecified) | -1
8 | COC(=O)c1c(NC(=O)c2cc(=O)c3c(C)cc(C)cc3o2)sc2c1CCCC2 | -1.12
9 | O=C(CSc1nnc(CNC(=O)c2ccccc2)n1-c1ccc(F)cc1)Nc1ccccc1F | -1.09
10 | COc1ccc(NC(=O)CCN2CCN(CCO)CC2)cc1 | -3.11
11 | Cc1ccc(C)c(N2CCN(C(=O)CN3C(=O)COc4ccc(S(=O)(=O)N5CCCCCC5)cc43)CC2)c1 | -0.13
12 | O=S(=O)(NCC(c1ccccc1)N1CCc2ccccc21)c1ccccc1 (stereo unspecified) | -0.54
13 | Cn1c(=O)nc2n(-c3ccc(Br)cc3)c3cccc(Cl)c3cc-2c1=O | -1.2
14 | CN1C(=O)c2[nH]nc(-c3ccc(F)cc3)c2C1c1ccccn1 (stereo unspecified) | 0.33
15 | CCOc1ccc(S(=O)(=O)N(CC(=O)NCCSCc2ccc(C)cc2)c2ccccc2)cc1 | -1.04
16 | CCc1ccc(CN(Cc2ccco2)C(=O)c2ccccc2Cl)cc1 | 1.11
17 | COCCNC(=O)c1cc(-c2cccc(Cl)c2)on1 | 1.09
18 | COC(=O)c1ccc(N2CCN(C(=O)c3csc(C)n3)CC2)cc1 | -0.55
19 | COc1ccc2c(c1)c(=O)c(S(=O)(=O)c1ccc(F)cc1)cn2CC(=O)Nc1ccc(C)cc1C | -1.75

Row | Compound | z-score
20 | CCCn1nccc1S(=O)(=O)NCc1csc(-c2cnccn2)n1 | -1.08
21 | CC(Sc1oc(-c2ccco2)nc1S(=O)(=O)c1ccc(Br)cc1)c1ccccc1 (stereo unspecified) | -1.12
22 | CCOC(=O)c1ccc(NC(=O)CC2C(=O)N(c3cccc(OC)c3)C(=O)N2C2CCCCC2)cc1 (stereo unspecified) | -0.28
23 | COc1ccc(NC(=O)CSc2nc3ncccc3[nH]2)c(OC)c1 | 1.38
24 | CCCN1CCN(CCCNC(=O)Cn2nc(CC)n3c(cc4occc43)c2=O)CC1 | 0.72
25 | CC(C)Sc1nnc(NC(=O)c2ccccc2-n2cnnc2)s1 | -0.42
26 | O=C1N(Cc2ccccc2)c2ccc(Cl)cc2C1(O)c1c[nH]c2ccccc12 (stereo unspecified) | -2.44
27 | CCCC(=O)Nc1cc2nn(-c3ccccc3)nc2cc1C | -0.72
28 | Cc1ccc(C(=O)Nc2ccc3[nH]c(=O)c(=O)[nH]c3c2)cc1 | -0.29
29 | CCOc1ccc(N2CC(c3nc4ccccc4n3CCOc3ccc(OC)cc3)CC2=O)cc1 (stereo unspecified) | -4.05
30 | CCC(=O)N1CCc2cc(S(=O)(=O)NC(Cc3ccccc3)C(=O)NCc3ccccc3)ccc21 (stereo unspecified) | -1.81
31 | CCSC(C)C(=O)N1CCc2c(nc(-c3ccncc3)nc2N(C)C)C1 (stereo unspecified) | -1.6
32 | COc1ccccc1CNC(=O)CCn1c(=O)c2ccccc2n(CC(=O)Nc2cccc(Cl)c2)c1=O | 0.27
33 | CN1CCN(CC2(CNC(=O)CN(C)Cc3cccnc3)CC2)CC1 | -0.08
34 | COc1cccc(CNC(=O)CCC(=O)N2CC3CCCN3c3ccccc32)c1 (stereo unspecified) | -0.45
35 | Cc1nc(N)ncc1C(=O)N(C)Cc1cn[nH]c1-c1ccccc1 | -0.18
36 | CC(=O)N1CCN(Cc2cc(Cl)cc(Cl)c2)C2CS(=O)(=O)CC21 (stereo unspecified) | 1.37
37 | CCOC(=O)C1CCCN(C(=O)Cn2ncc3c(C)n(Cc4ccc(F)cc4)c(C)c3c2=O)C1 (stereo unspecified) | 0.33
38 | CCOC(=O)c1ccc(N2C(=O)c3n[nH]c(C)c3C2c2ccc(O)c(OC)c2)cc1 (stereo unspecified) | -1.68

Row | Compound | z-score
39 | Cc1nn(-c2nc(-c3ccccc3)cc(C(F)(F)F)n2)c(C)c1Cl | -0.93
40 | COCC1C(NS(=O)(=O)c2ccc(F)cc2C)C2CCOC21 (stereo unspecified) | -0.38
41 | CCC(=O)N1CCc2cc(S(=O)(=O)NCCC(=O)Nc3cccc(C)c3C)ccc21 | -0.9
42 | CCOC(=O)c1c(NC(=O)/C(C#N)=C/c2ccccc2)sc2c1CCC2 | -0.67
43 | CCc1cc2c(cc(C(=O)OC)n2Cc2nc(-c3ccc(C)cc3)oc2C)s1 | -0.09
44 | COc1cc(NS(=O)(=O)c2cccs2)cc(OC)c1 | -1.05
45 | Cc1ccn2c(Nc3ccc4c(c3)OCCO4)c(-c3ccc(C)s3)nc2c1 | 0.86
46 | CCCS(=O)(=O)c1c(Nc2ccccc2C)sc(C(=O)c2ccccc2)c1N | 0.44
47 | COc1cccc2c1C1(CCN(C(=O)c3ccccn3)CC1)OCC2 | 0.69
48 | CCn1cc(C(=O)N(C)Cc2ccccc2)c(=O)c2cc(S(=O)(=O)N3CCCCCC3)ccc21 | -2.08
49 | CCN1CCc2nc3sc(C(=O)Nc4ccccc4OC(F)(F)F)c(N)c3cc2C1 | -0.04
50 | CC(C)(C)NC(=O)CSc1nc(-c2ccc(F)cc2)cc(C(F)(F)F)n1 | -1.55
51 | Cc1ccc2nc(-c3ccc(O)cc3)c(Nc3ccc4c(c3)OCO4)n2c1 | 0.53
52 | COc1cccc(OCCn2c(-c3ccc(Br)cc3)nc3ccccc3c2=O)c1 | -1.26
53 | O=C(NC1CCCCC1)c1ccc2c(c1)N(Cc1ccc(Cl)cc1)C(=O)c1ccccc1S2=O (stereo unspecified) | 0.06
54 | CCc1ccccc1NS(=O)(=O)c1ccc2nc(-c3ccccc3)[nH]c2c1 | -1.16
55 | O=C(c1ccc2c(c1)N(Cc1ccc(Cl)cc1)C(=O)c1ccccc1S2(=O)=O)N1CCCCC1 | 0.84
56 | Cc1ccc(-n2nc(CO)c(C(=O)NCCc3ccccc3)n2)cc1 | -0.78
